Experimental data as given in PubChem BioAssay AID2550 (Johns Hopkins Ion Channel Center, 2010).
The campaign covered roughly 310,000 compounds. About 380 (0.12%) were called active.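 The calls were made as follows: active = B-score of the integrated fluorescence ratio above library mean plus 3 SD, and starting fluorescence ratio within library mean plus 5 SD; inactive = the rest.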 Only a selection was taken, and actives are over-represented in it overall.

Each compound was assayed against Short transient receptor potential channel 6 (Mus musculus) (UniProt Q61143) (assay: mouse TRPC6 channel activators, primary screen, cell-based, HEK293, membrane potential dye (AID 2550;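 also: higher score means more depolarization so channel activation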)). Details: HEK293-TRPC6 membrane potential dye fluorescence, at 10 µM; active compounds read high.
Chain of Short transient receptor potential channel 6 (Mus musculus) (Q61143 whole entry, looked up): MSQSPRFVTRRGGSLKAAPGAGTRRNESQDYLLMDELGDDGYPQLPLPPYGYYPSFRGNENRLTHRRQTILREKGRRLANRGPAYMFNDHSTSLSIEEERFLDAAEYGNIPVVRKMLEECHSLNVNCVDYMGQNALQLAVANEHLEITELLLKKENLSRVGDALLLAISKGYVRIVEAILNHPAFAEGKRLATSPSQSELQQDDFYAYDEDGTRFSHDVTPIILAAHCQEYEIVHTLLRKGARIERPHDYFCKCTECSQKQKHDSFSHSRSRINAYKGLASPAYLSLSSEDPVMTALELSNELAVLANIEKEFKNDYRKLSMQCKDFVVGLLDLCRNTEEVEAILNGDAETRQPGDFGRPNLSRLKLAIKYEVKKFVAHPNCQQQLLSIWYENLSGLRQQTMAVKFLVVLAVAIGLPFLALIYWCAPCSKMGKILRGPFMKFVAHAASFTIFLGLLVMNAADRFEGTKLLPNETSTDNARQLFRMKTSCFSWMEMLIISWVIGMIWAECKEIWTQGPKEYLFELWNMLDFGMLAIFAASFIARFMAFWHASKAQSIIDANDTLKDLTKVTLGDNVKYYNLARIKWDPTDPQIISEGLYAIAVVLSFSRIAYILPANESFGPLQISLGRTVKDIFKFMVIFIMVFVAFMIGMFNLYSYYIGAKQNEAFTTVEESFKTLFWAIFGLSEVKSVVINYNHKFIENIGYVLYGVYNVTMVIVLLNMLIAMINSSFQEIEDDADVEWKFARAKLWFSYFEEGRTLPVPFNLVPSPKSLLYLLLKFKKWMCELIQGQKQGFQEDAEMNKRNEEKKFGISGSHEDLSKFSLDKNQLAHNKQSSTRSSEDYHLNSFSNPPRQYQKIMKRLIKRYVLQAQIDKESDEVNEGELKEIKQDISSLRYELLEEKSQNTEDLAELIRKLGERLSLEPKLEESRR

Row | Compound | B-score
1 | O=S(=O)(NC(=S)Nc1ccccc1)c1ccc(F)cc1 | inactive
2 | O=[N+]([O-])c1cc(Cl)cc(/C=N/NC(=S)Nc2cc(S(=O)(=O)N3CCOCC3)ccc2Cl)c1O | inactive
3 | CCOc1ccc(S(=O)(=O)N2CCC(C(=O)NCc3ccccn3)CC2)cc1Cl | inactive
4 | C=CCN1C(=NC(=O)COc2ccccc2)SC2CS(=O)(=O)CC21 (configuration not stated) | inactive
5 | CC(=O)Nc1ccc(CN2CCC(Oc3ccc(C(=O)N4CCCC4)cc3)CC2)cc1 | inactive
6 | O=C(CCN1C(=O)C2CCCCC2C1=O)Nc1ccc(OC(F)F)cc1 (configuration not stated) | inactive
7 | COCC1CCN(C(=O)C2CCC(=O)N(Cc3cccc(C(F)(F)F)c3)C2)CC1 (configuration not stated) | inactive
8 | CC1(C)OC(=O)C(=CSc2ccc(C(C)(C)C)cc2)C(=O)O1 | inactive
9 | CCOC(=O)N1CCN(C(=O)CSc2nc(=O)n3cccc(C)c3n2)CC1 | inactive
10 | CCN(CC)CCNCc1ccc(OCc2ccc(Cl)nc2)c(OC)c1 | inactive
11 | O=C(NCCNc1ccccc1[N+](=O)[O-])c1ccccc1F | inactive
12 | OCc1nc(CO)n(Cc2ccccc2)n1 | inactive
13 | Nc1ccc(SCCN2C(=O)c3ccccc3C2=O)cc1 | inactive
14 | CC(NC(=O)CNC(=O)Cc1cccc2ccccc12)c1ccc(S(N)(=O)=O)cc1 (configuration not stated) | inactive
15 | CCCCNC(=O)N1CCN(S(C)(=O)=O)CC1 | inactive
16 | CCc1ccccc1OCC(=O)Nc1ccc2c(c1)OCCO2 | inactive
17 | C=CCc1cc(S(=O)(=O)c2ccc(O)c(CC=C)c2)ccc1O | inactive
18 | O=C(COc1cc2oc(=O)c3c(c2cc1Cl)CCC3)NCCCN1CCOCC1 | inactive
19 | CN(c1ccccc1)c1ccc(/C=c2\s/c(=C(/C#N)C(=O)C(C)(C)C)n(Cc3ccco3)c2=O)cc1 | 33.3 (active)
20 | COc1ccccc1N1CCN(C(=O)c2ccc(NC3=NC4CS(=O)(=O)CC4S3)cc2)CC1 (configuration not stated) | inactive
21 | CCOCCN(C=O)c1cccc(OC)c1 | inactive
22 | CCCCn1c(O)c(N=NC(=O)Cn2c(C(F)(F)F)nc3ccccc32)c2ccccc21 | inactive

Row | Compound | B-score
23 | O=C(NNc1ccccc1Cl)C(O)(c1cccc(C(F)(F)F)c1)c1cccc(C(F)(F)F)c1 | inactive
24 | CC(=O)c1c(C)[nH]c(C(=O)N2CCN(S(=O)(=O)c3ccc(F)c(F)c3)CC2)c1C | inactive
25 | Cc1c(S(=O)(=O)NC(C)c2ccccc2)c(=O)n(C)c(=O)n1C (configuration not stated) | inactive
26 | O=C(CN1C(=O)NC2(CCCCC2)C1=O)NCCc1c[nH]c2ccccc12 | inactive
27 | Cc1ccc(-c2ccc(/C=N/NC(=O)CN3CCOCC3)o2)cc1[N+](=O)[O-] | inactive
28 | CCC1OC(c2ccc([N+](=O)[O-])cc2)=Nc2ccccc21 (configuration not stated) | inactive
29 | CN(C(=O)CC(NC(=O)c1ccccc1)(c1ccccc1)c1ccccc1)c1ccccc1 | inactive
30 | CCOC(=O)Cn1c(=O)oc2cc(S(=O)(=O)N(C)Cc3ccco3)ccc21 | inactive
31 | Cc1nn(-c2ccccc2)c2sc(C(=O)N(Cc3ccco3)C(C)C(=O)NC(C)(C)C)cc12 (configuration not stated) | inactive
32 | Cc1ccc(CNC(=O)c2ccccc2CCc2ccccc2)cc1 | inactive
33 | Nc1c(C(=O)c2cccs2)sc2nsc(SCCN3CCCCC3)c12 | 19.2 (active)
34 | CC(=O)N1N=C(c2ccncc2)OC1(Cc1ccccc1)Cc1ccccc1 | inactive
35 | Nc1ccc(Cl)c(S(=O)(=O)Nc2ccccc2Cl)c1 | inactive
36 | CN1CCN(CCCCOc2ccccc2-c2ccccc2)CC1 | inactive
37 | O=c1[nH]oc(O)c1-c1ncc(C(F)(F)F)cc1Cl | inactive
38 | COc1ccc2oc(C(=O)NCC(Cc3ccccc3)N(C)C)c(C)c2c1 (configuration not stated) | inactive
39 | O=C(COc1ccccc1)Nc1nonc1NC(=O)COc1ccccc1 | inactive
40 | CCO[C@@H]1OC(C(=O)NC2CC2)=C[C@H](C)[C@H]1CCCO | inactive
41 | CN1C(CC(=O)Nc2ccc(Br)cc2)c2ccccc2CC1(C)C (configuration not stated) | inactive
42 | COc1c(O)ccc2c1CN1CCc3cc4c(cc3C1C2)OCO4 (configuration not stated) | inactive
43 | CCCN(CCc1ccccc1)C1CCc2c(O)cccc2C1 (configuration not stated) | 16.8 (active)
44 | CC(C)(C)n1nnnc1C(c1ccc(Cl)cc1)N1CCSCC1 (configuration not stated) | inactive

Row | Compound | B-score
45 | CC(=O)c1ccc(N2CCN(S(=O)(=O)c3c(C)[nH]c(=O)[nH]c3=O)CC2)cc1 | inactive
46 | CC(C)NC(=O)c1ccc(Sc2ccccc2)c([N+](=O)[O-])c1 | inactive
47 | O=C(CSc1nnc(Cn2cnc3ccccc32)o1)c1ccccc1 | inactive
48 | O=C(COc1ccc(S(=O)(=O)N2CCOCC2)cc1Cl)N1CCOCC1 | inactive
49 | CN1C(C(=O)NCC2CC2)CC2Cn3c(nc4ccccc43)C21 (configuration not stated) | inactive
50 | O=C(CC1C(=O)NCCN1C(=O)c1ccc([N+](=O)[O-])cc1)Nc1cccc(Cl)c1 (configuration not stated) | inactive
51 | CNc1nc(Nc2ccc(C)c(Cl)c2)nc(N)c1[N+](=O)[O-] | inactive
52 | CCN1C(=NCCc2cccnc2)N[C@@H](c2ccccc2)[C@H](C(=O)OC)[C@H]1C | inactive
53 | CCO/C=C1\C(=O)N(c2ccc(OCC)cc2)C(=O)c2ccccc21 | inactive
54 | COc1ccc(C(C)C)cc1S(=O)(=O)Nc1ncn[nH]1 | inactive
55 | COc1cccc2c1CCC(NC(C)=O)C2=O (configuration not stated) | inactive
56 | O=C(CN1C2=NCCN2c2ccccc21)c1cccs1 | inactive
57 | COc1ccc(NC(=O)c2oc3ccc(S(=O)(=O)N4CCOCC4)cc3c2C)cc1 | inactive
58 | O=C(Nc1ccccc1Cl)c1ccccc1S(=O)(=O)c1ccccc1[N+](=O)[O-] | inactive
59 | Cc1cccc(C)c1NC(=O)CSc1nc2c([nH]1)c(=O)n(C)c(=O)n2C | inactive
60 | CC(NCc1ccccc1OC1CCCC1)c1ccccc1 (configuration not stated) | 14.5 (active)
61 | COc1ccc(-n2cc(-c3ccccc3)c3c(=S)nc[nH]c32)cc1 | inactive
62 | COc1cc2c(cc1OC)C(C(=O)NCc1ccco1)C1c3ccccc3CCN1C2=O (configuration not stated) | inactive
63 | COCCNC(=O)/C(C#N)=C/c1nc(N(C)C)n(-c2ccc(F)cc2)c1Cl | inactive
64 | Cc1cc(/C=N/n2cnnc2)c(C)n1-c1ccc2ncccc2c1 | inactive
65 | Cc1nnc(NC(=O)Cn2c(=O)sc3ccccc32)s1 | inactive
66 | CC(=O)c1cc2c(cc1NC(=O)CN1CCCCCC1)OCO2 | inactive

Row | Compound | B-score
67 | CCOc1ccc(NC(=O)CN(C)CC(=O)Nc2cccc(Cl)c2C)cc1OCC | inactive
68 | CCOC(=O)/C=c1\s/c(=C\c2ccc(C#N)cc2)c(=O)n1CC(=O)Nc1cccc(C)c1C | inactive
69 | CCOc1ccc(CN(C)C(=O)c2ccc(=O)[nH]c2)cc1 | inactive
70 | O=S(=O)(c1cccc2nonc12)N1CCN(c2cccc(Cl)c2)CC1 | inactive
71 | CCOC(=O)N1CCC(O)(c2cc(C)c(C)cc2C)CC1 | inactive
72 | COC(=O)c1ccc(NC(=O)CSc2nnc(C3CC3)n2C)cc1 | inactive
73 | O=C(O)CCn1c(SCc2cc(=O)n3ccccc3n2)nc2ccsc2c1=O | inactive
74 | CCOC(=O)c1sc2nc(C)[nH]c(=O)c2c1C | inactive
75 | CCOC(CNC(=O)C(=O)NCC(c1ccco1)N1CCN(c2ccc(OC)cc2)CC1)OCC (configuration not stated) | inactive
76 | CC(=O)N(Cc1cccs1)C1CCOC(C)(C)C1 (configuration not stated) | inactive
77 | CCOC(=O)c1sc2nc(CSCC(=O)OCc3ccc(C(=O)OC)o3)[nH]c(=O)c2c1C | 18.9 (active)
78 | CC(C)(C)NCc1cc(Br)ccc1OC1CCCC1 | inactive
79 | Cc1nc2c(-c3ccc(F)cc3)c(C)nn2c(C)c1CCC(=O)NCc1ccco1 | inactive
80 | N#Cc1ccc(-c2ccc(Cl)cc2)nc1Oc1ccc(F)cc1 | inactive
81 | CCn1ccnc1CNC(=O)CC1C(=O)NCCN1Cc1ccc(F)cc1Cl (configuration not stated) | inactive
82 | COc1cccc(CNC(=O)C2CC(=O)N(C3CCCCCCC3)C2)c1 (configuration not stated) | inactive
83 | CCC(C)N1C(=O)S/C(=C/c2ccc(Sc3nc4ccccc4[nH]3)o2)C1=O (configuration not stated) | inactive
84 | CCc1ccc(C2C(C#N)=C(N)N(N3CCOCC3)C3=C2C(=O)CC(C)(C)C3)s1 (configuration not stated) | inactive
85 | Cc1sc(NC(=O)C2C3CCC(O3)C2C(=O)O)c(C(=O)OC(C)C)c1-c1ccc(Cl)cc1 (configuration not stated) | inactive
86 | CCOC(=O)C1=C(O)/C(=C/c2cc(C)n(-c3ccccc3)c2C)N=C1C | inactive
87 | CCc1ccc2nc(Nc3ncc(C(C)=O)c(C)n3)nc(C)c2c1 | inactive
88 | COC(=O)[C@@H]1CC(O)CN1C(=O)C12CC3CC(CC(C3)C1)C2 (some centres not stated) | inactive

Row | Compound | B-score
89 | O=C(NC1CCCCC1)C1CC(=O)N(CCc2ccccc2)C1 (configuration not stated) | inactive
90 | Cc1ccc(C)c(-c2nnc(NC(=O)CS(=O)(=O)c3ccccc3)o2)c1 | inactive
91 | CCn1ccnc1CN1CCCC(C(=O)c2ccc3c4c(cccc24)CC3)C1 (configuration not stated) | inactive
92 | CCOc1cc(-c2conc2N)cc(OCC)c1OCC | inactive
93 | O=c1c2ccccc2cnn1Cc1n[nH]c(=S)n1-c1ccccc1F | inactive
94 | CCOC(=O)c1nc(-c2ccc3c(c2)OCO3)[nH]c1C | inactive
95 | CC(C)(C)n1nnnc1C(c1ccc2ncccc2c1)N1CCSCC1 (configuration not stated) | 12.7 (active)
96 | O=C1C2C3C=CC(C4CC34)C2C(=O)N1/N=C/c1ccc(-c2ccccc2[N+](=O)[O-])o1 (configuration not stated) | inactive
97 | CCCN(CCC)c1nc2c(C)cccn2c(=O)c1/C=C1/SC(=S)N(Cc2ccco2)C1=O | inactive
98 | CC1=C(N2CCN(c3ncccn3)CC2)CCC1=O | inactive
99 | CC(C)C(c1nnnn1C(C)(C)C)N1CCN(Cc2cccnc2)CC1 (configuration not stated) | inactive
100 | Cc1cc2c(cc1C)[n+](C)cn2CC(O)COCC1CC=CCC1 (configuration not stated) | inactive
101 | CCn1cc(C(=O)N2CC=C(c3ccccc3)CC2)c(=O)c2ccc(C)nc21 | inactive
102 | COc1ccccc1CN1CCN(C(c2ccccc2)c2ccccc2)CC1 | inactive
103 | CCn1cc(C(=O)NCCO)c(=O)c2cc(F)c(N3CCN(C)CC3)cc21 | inactive
104 | Nc1[nH][nH]c(=O)c1N=Nc1ccc2c(c1)OCO2 | inactive
105 | Cc1cc(C)nc(SC(C)C(=O)N/N=C/c2cccs2)n1 (configuration not stated) | inactive
106 | Cc1cc(Cl)ccc1C(=O)C1CCCN(C(=O)CCN2CCCO2)C1 (configuration not stated) | inactive
107 | CN1CCN(c2cc3c(cc2F)c(=O)c(C(=O)O)cn3CCF)CC1 | inactive
